Calls of active or inactive are those of the source.

Test [1] has as its system PRMT1 (protein arginine N-methyltransferase 1). Briefly: small molecules binding arginine methyltransferase PRMT1 – biochemical, small-molecule microarray, 635 nm fluorescence, primary screen (AID 1088).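 Note: binding of Prmt1 protein to compounds spotted on small-molecule microarray slides.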 Particulars: higher = more signal.
The nature of test [2]: growth effects on S. cerevisiae YJM789 – YJM789 clinical isolate, OD600, 24 h, basal, primary screen (AID 1089).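 Note: growth of clinical yeast isolate S. cerevisiae YJM 789 seeded 1000 cells per well; test concentration not given here.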 To be noted: higher = more signal, called active from +8 up or from −8 down.
Test [3] in a line: S. pombe growth modifiers, basal conditions – strain 972, OD600, 24 h, no modulator, primary screen (AID 1090).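 Note: basal condition with compound alone and no growth modifier present; test concentration not given here.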 To be noted: S. pombe 972 growth, higher = more signal, called active from +8 up or from −8 down.
The nature of test [4]: budding yeast growth modifiers under rapamycin – strain BY4716, OD600, 96 h, primary screen (AID 1091). Note: test concentration not given here. Particulars: S. cerevisiae BY4716 + rapamycin, higher = more signal, called active from +8 up or from −8 down.
The target of test [5] is Torsin-1A-interacting protein 2 (Homo sapiens) (UniProt Q8NFQ8). Kind of test: small molecules binding lysate-expressed LULL1 – cell lysate, human LULL1 lysate, 635/667 nm fluorescence, primary screen (AID 1092).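 Note: probe is lysate of COS7 cells overexpressing human LULL1; score merges per-feature 667 nm fluorescence with signal-to-noise.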 Particulars: small-molecule microarray, hLULL1 lysate binding, 635 nm fluorescence; higher = more signal.
Chain of Torsin-1A-interacting protein 2 (Homo sapiens) (Q8NFQ8 whole entry, looked up): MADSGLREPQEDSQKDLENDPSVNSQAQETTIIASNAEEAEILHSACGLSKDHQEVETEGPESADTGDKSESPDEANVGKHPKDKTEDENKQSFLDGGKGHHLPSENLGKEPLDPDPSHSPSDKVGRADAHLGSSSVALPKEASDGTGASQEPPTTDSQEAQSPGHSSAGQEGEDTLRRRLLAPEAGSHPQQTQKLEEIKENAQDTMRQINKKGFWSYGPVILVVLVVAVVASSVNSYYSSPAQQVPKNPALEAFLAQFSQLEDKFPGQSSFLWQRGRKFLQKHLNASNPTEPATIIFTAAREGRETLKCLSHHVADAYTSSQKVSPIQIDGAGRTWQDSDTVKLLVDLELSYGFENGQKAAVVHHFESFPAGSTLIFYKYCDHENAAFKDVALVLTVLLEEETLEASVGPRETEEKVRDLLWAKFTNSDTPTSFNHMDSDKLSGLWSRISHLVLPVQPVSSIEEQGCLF
Test [6] is described as follows: optical density change of DRC41 E. coli – strain DRC41, OD650, 24 h, E. coli filamentation project, primary screen (AID 1093).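 Note: MC1000 strain lacking acrAB efflux and sulA so SOS filamentation is blocked; test concentration not given here.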 To be noted: E. coli DRC41 growth, higher = more signal, called active from +8 up or from −8 down.
Test [7] is described as follows: probe aLefty2 binding to arrayed compounds – biochemical, biotinylated probe, 635/667 nm fluorescence, primary screen (AID 1094).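 Note: score merges spot fluorescence near 667 nm with spot signal-to-noise ratio.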 Particulars: small-molecule microarray, higher = more signal.
In test [8] the test system is Noggin (protein binding on small-molecule microarray). Kind of test: small molecules binding Noggin protein – biochemical, 635/667 nm fluorescence, primary screen (AID 1095).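 Note: score merges 667 nm feature fluorescence with signal to noise over triplicate slides.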 Particulars: 635 nm fluorescence, higher = more signal.
The target in test [9] is Neurogenic locus notch homolog protein 3 (Homo sapiens) (UniProt Q9UM47). Kind of test: small molecules binding NOTCH3 protein – biochemical, 635/667 nm fluorescence, primary screen (AID 1096). Particulars: small-molecule microarray, 635 nm fluorescence, higher = more signal.
Chain of Neurogenic locus notch homolog protein 3 (Homo sapiens) (Q9UM47 whole entry, looked up): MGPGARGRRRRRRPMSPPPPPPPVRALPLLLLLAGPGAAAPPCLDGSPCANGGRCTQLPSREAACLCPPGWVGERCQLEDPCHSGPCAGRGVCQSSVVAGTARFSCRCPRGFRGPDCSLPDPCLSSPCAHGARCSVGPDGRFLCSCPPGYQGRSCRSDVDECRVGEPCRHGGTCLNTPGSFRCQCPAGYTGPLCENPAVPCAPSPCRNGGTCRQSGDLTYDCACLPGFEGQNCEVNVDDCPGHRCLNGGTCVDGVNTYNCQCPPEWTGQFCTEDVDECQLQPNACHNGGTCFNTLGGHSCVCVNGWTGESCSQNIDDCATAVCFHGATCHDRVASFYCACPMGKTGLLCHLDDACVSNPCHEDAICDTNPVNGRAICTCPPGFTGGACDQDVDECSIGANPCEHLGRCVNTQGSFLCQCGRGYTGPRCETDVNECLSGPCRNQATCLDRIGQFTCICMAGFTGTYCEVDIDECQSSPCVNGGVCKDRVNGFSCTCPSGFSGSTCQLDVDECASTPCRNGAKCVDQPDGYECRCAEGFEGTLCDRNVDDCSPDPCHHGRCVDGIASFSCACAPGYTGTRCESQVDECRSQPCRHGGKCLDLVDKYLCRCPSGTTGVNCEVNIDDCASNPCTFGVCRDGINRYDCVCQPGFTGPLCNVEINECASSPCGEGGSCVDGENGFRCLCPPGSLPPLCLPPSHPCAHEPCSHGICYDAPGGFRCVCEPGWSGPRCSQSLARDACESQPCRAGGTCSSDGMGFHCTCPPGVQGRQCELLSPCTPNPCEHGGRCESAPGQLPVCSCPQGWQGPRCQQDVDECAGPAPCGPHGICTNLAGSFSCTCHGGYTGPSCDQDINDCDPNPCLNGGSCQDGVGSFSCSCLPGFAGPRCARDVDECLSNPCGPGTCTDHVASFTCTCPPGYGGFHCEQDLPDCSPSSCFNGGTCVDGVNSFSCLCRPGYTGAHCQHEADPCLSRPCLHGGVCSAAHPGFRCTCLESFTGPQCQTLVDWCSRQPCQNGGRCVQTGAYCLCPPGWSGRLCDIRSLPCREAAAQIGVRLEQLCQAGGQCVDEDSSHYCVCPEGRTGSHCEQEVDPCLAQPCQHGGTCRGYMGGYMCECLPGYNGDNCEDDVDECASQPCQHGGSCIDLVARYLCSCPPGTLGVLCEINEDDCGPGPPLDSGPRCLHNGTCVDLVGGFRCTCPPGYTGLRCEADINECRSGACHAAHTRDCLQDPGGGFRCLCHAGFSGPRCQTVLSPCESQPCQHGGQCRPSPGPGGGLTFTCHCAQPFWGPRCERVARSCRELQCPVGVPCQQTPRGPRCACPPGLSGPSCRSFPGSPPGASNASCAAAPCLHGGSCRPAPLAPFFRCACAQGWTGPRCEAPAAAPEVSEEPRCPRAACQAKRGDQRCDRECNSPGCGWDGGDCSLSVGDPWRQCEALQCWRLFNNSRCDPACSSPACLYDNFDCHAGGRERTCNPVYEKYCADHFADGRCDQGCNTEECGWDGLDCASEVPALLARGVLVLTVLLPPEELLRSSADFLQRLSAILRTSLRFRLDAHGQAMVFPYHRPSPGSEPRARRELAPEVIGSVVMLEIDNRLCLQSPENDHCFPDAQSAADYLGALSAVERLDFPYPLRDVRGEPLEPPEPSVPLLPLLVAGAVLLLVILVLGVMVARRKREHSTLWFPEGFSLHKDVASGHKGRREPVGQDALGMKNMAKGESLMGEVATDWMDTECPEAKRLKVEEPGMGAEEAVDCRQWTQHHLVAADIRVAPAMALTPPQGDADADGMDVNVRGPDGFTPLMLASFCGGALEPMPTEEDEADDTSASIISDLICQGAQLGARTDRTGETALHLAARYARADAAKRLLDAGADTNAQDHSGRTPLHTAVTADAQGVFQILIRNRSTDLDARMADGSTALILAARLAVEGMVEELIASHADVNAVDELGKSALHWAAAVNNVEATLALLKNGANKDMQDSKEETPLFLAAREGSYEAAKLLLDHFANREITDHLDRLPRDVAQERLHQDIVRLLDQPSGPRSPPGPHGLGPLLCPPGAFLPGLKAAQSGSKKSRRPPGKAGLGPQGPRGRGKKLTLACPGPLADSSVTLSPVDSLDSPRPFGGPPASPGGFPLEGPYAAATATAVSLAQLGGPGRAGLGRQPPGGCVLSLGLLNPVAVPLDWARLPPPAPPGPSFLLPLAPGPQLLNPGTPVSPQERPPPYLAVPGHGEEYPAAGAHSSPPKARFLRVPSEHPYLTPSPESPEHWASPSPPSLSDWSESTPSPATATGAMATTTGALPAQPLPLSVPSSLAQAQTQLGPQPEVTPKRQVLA
A short description of test [10]: probe aEGFR binding to arrayed compounds – biochemical, biotinylated probe, 635/667 nm fluorescence, primary screen (AID 1097).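 Note: probe is a biotinylated anti-EGFR antibody binding compounds printed on slides; score combines fluorescence near 667 nm and signal to noise of each spot.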 To be noted: small-molecule microarray, higher = more signal.
Test [11] has as its system Plasmodium falciparum Sir2 (PF13_0152, Sir2A). Briefly: Plasmodium falciparum Sir2A binding compounds – biochemical, small-molecule microarray, 635 nm fluorescence, primary screen (AID 1098).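 Note: score merges spot fluorescence intensity with its signal-to-noise ratio.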 Particulars: fluorescence 635 nm, higher = more signal.
The nature of test [12]: probe aDKK1 binding to arrayed compounds – biochemical, biotinylated probe, 635/667 nm fluorescence, primary screen (AID 1099).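 Note: score merges 667nm spot fluorescence with signal to noise across triplicate slides; reference of the scale not given here.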 Particulars: small-molecule microarray, higher = more signal.
The nature of test [13]: probe aCHRDL2 binding to arrayed compounds – biochemical, biotinylated probe, 635/667 nm fluorescence, primary screen (AID 1100). To be noted: small-molecule microarray, higher = more signal.
The nature of test [14]: change in splice reporter luminescence, either direction, cell-based, HEK293, spliceosome inhibition project, primary screen (AID 1101).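 Note: HEK293 cells carrying a splicing-competent luciferase reporter gene; test concentration not given here.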 To be noted: HEK293 splicing luciferase reporter, 24 h, higher = more signal, called active from +8 up or from −8 down.
In test [15] the target is Fibroblast growth factor 10 (Homo sapiens) (UniProt O15520). Briefly: compounds binding fibroblast growth factor 10 – biochemical, small-molecule microarray, 635 nm fluorescence, primary screen (AID 1102). Particulars: FGF10 binding, fluorescence 635 nm, higher = more signal.
Chain of Fibroblast growth factor 10 (Homo sapiens) (O15520 whole entry, looked up): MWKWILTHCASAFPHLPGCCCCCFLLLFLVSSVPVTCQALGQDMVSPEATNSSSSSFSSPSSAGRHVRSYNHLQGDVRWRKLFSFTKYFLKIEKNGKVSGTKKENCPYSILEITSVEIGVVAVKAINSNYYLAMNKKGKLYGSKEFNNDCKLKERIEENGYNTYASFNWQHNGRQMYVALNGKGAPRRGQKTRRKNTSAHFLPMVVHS
Test [16] relates to glycogen synthase kinase-3 (GSK3A per assay name; protocol says GSK3B). Kind of test: compounds binding glycogen synthase kinase-3 – biochemical, small-molecule microarray, 635 nm fluorescence, GSK3A, primary screen (AID 1103). Note: the record names both GSK3A and GSK3B. To be noted: fluorescence 635 nm, higher = more signal.
Test [17] concerns the target Epidermal growth factor receptor (Homo sapiens) (UniProt P00533). Briefly: compounds binding epidermal growth factor receptor – biochemical, small-molecule microarray, 635 nm fluorescence, primary screen (AID 1104).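 Note: score merges 667 nm emission intensity with spot signal to noise over triplicate slides.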 Particulars: EGFR binding, higher = more signal.
Test [18] deals with Follistatin-related protein 3 (Homo sapiens) (UniProt O95633). Kind of test: compounds binding follistatin-related protein 3 – biochemical, small-molecule microarray, 635 nm fluorescence, primary screen (AID 1105).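 Note: score merges emission near 667 nm and signal to noise per printed spot across three slides.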 Particulars: FSTL3 binding, higher = more signal.
Chain of Follistatin-related protein 3 (Homo sapiens) (O95633 whole entry, looked up): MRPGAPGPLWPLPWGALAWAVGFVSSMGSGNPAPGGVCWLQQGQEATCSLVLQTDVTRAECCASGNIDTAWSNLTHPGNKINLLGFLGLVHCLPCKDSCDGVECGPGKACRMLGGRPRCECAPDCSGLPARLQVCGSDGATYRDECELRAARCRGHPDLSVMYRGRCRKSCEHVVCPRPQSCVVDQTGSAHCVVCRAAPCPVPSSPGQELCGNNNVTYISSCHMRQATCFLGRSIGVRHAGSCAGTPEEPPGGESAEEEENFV
Test [19] has as its target Dickkopf-related protein 1 (Homo sapiens) (UniProt O94907). Kind of test: small molecules binding DKK1 protein – biochemical, small-molecule microarray, 635 nm fluorescence scan, primary screen (AID 1106).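 Note: score merges emission near 667 nm with signal to noise over three replicate slides.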 Particulars: higher = more signal.
Test [20] deals with Inhibin beta A chain (activin A). Kind of test: small molecules binding activin A – biochemical, small-molecule microarray, 635 nm fluorescence scan, primary screen (AID 1107).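 Note: mouse activin A protein probed at 4.33 µg/mL on printed slides; score merges bound-protein fluorescence near 667 nm with spot signal-to-noise.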 To be noted: INHBA, higher = more signal.

Chain of Epidermal growth factor receptor (Homo sapiens) (P00533 whole entry, looked up): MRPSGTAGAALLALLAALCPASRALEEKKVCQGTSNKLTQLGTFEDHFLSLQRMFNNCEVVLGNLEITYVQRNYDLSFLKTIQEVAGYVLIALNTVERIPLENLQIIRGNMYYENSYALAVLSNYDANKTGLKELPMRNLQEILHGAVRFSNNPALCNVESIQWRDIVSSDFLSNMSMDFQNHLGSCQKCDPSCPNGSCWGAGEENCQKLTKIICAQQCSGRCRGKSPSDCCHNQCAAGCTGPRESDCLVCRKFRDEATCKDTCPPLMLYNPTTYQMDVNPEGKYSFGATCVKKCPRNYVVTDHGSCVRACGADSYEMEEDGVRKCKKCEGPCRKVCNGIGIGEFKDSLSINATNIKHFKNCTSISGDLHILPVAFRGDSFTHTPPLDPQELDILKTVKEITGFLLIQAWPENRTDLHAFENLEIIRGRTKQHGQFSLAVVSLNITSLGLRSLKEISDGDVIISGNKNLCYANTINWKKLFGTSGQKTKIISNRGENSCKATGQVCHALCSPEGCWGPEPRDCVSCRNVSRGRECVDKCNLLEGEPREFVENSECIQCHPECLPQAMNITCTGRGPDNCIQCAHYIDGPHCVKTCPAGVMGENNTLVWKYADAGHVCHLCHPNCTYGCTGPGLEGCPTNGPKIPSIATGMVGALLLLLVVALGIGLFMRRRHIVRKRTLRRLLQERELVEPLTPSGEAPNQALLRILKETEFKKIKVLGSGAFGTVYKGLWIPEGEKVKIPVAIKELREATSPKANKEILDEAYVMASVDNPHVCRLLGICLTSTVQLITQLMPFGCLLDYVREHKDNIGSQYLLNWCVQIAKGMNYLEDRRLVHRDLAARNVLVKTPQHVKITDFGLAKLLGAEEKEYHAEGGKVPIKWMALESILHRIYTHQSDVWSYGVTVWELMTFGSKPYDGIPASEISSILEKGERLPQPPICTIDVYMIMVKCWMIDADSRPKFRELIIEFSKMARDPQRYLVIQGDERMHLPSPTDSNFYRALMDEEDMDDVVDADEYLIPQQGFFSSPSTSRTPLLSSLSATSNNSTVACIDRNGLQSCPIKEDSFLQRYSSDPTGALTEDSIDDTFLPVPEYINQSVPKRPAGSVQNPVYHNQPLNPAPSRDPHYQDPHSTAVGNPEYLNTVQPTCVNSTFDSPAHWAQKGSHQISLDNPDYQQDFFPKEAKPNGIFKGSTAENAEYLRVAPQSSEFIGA
Chain of Dickkopf-related protein 1 (Homo sapiens) (O94907 whole entry, looked up): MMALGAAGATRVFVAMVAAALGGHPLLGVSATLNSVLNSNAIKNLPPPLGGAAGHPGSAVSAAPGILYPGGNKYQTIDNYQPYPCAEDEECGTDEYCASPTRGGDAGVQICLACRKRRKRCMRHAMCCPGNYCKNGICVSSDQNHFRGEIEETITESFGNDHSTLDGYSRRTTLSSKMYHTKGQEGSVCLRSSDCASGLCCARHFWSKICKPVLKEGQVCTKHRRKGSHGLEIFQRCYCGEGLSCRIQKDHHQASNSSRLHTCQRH

As to `CO[C@@H]1COC(=O)CC=C[C@H](C)COC(=O)[C@H](Cc2ccccc2)NC(=O)CC=C[C@H]1C`, the composite z-score in test [1] is 1.48; in test [5] it was -0.844; in test [7] it was -0.399; in test [8], 1.6; in test [9] it was 0.202; in test [10], -0.0773. Besides, the composite z-score in test [11] is 0.534; in test [12], -1.19; in [13] it was -1.74; in test [15], 0.472; in [16] it was 0.622; in test [17], 1.03. Also, the composite z-score stood at 1.25 in test [18], 2.22 in test [19] and 1.36 in test [20]. The z-score was -0.346 (inactive) in test [2]; -0.867 (inactive) in [3]; -1.61 (inactive) in [4]; -0.0298 (inactive) in test [6]; -0.912 (inactive) in test [14].

`COC(=O)C(CC#Cc1ccc2c(c1)[C@]1(C(=O)N2)[C@H](C(=O)N2CCCCCCC2)[C@H]2C(=O)O[C@H](c3ccccc3)[C@H](c3ccccc3)N2[C@@H]1c1ccc(O)cc1)C(=O)OC`: the composite z-score in test [1] is -1.19; in test [5], -0.573; in [7] it was -0.294; in [8] it was -0.805; in test [9] it was -0.909; in test [10], -0.221. The composite z-score is 0.465 in test [11]; -0.2 in test [12]; 0.269 in test [13]; -1.05 in test [15]; -1.63 in test [16]; -0.887 in [17]. Moreover, the figures for the composite z-score in test [18], in test [19] and in test [20] were -0.635, -0.785 and 0.16, respectively. Moreover, the z-score in [2] was -0.428 (inactive); in [3] it was 0.0597 (inactive); in test [4], 0.702 (inactive); in test [6], 0.904 (inactive); in test [14], -0.751 (inactive).

Regarding `O=C1c2ccccc2[C@](Cc2ccccc2I)(C(=O)O)[C@H](c2ccc(CO)cc2)N1C1CCCCC1`, the composite z-score in [1] came out at 1.54; in test [5], 2.56; in test [7], 0.143; in test [8] it was 0.597; in test [9], 1.01; in test [10], 0.252. Besides, the composite z-score worked out at 1.31 in test [11]; 0.94 in [12]; 1.05 in test [13]; 1.28 in test [15]; 1.28 in test [16]; 0.947 in test [17]. Further, the composite z-score in test [18] amounted to 1.06; in test [19] it was 0.16; in test [20], 0.198. The z-score in test [2] is -0.602 (inactive); in test [3], -2.37 (inactive); in test [4] it was -0.997 (inactive); in test [6] it was 2.51 (inactive); in test [14], -1.32 (inactive).

With `NC(=O)NCC#Cc1ccc2c(c1)[C@]1(C(=O)N2)[C@H](c2ccccc2OCCO)N2[C@H](c3ccccc3)[C@H](c3ccccc3)OC(=O)[C@H]2[C@@H]1C(=O)N1CCN(c2ncccn2)CC1`, the composite z-score in [1] was 1.54; in test [5], 2.7; in [7], 0.276; in test [8], 1.17; in test [9], 1.02; in [10] it was -0.0286. Moreover, the composite z-score in test [11] amounted to 0.722; in test [12] it was 0.0815; in test [13] it was 0.542; in [15], 0.651; in test [16], 0.814; in test [17] it was 0.251. Further, the composite z-score in [18] came out at 0.844; in [19], 0.133; in test [20] it was 1.25. In addition, the z-score is 1.73 (inactive) in [2]; 0.0422 (inactive) in test [3]; 4.25 (inactive) in [4]; 2.9 (inactive) in [6]; 0.222 (inactive) in test [14].

As for `COCCOC(=O)N1C(=O)[C@@]2(c3cc(C#CCCO)ccc31)[C@H](c1ccc(O)cc1)N1[C@H](c3ccccc3)[C@H](c3ccccc3)OC(=O)[C@H]1[C@@H]2C(=O)Nc1nc2ccccc2s1`, the composite z-score in [1] is 1.55; in test [5] it was 2.84; in test [7], -0.0283; in test [8] it was 1.39; in test [9] it was 1.09; in test [10], 0.0082. The composite z-score in [11] is 0.762; in [12], -0.0965; in [13], -0.148; in test [15], 1.33; in [16] it was 1.32; in test [17] it was 0.562. The composite z-score in [18] worked out at 1.44; in [19], 0.685; in test [20], 0.364. Besides, the z-score was -0.123 (inactive) in test [2]; -0.239 (inactive) in test [3]; 0.691 (inactive) in test [4]; 1.74 (inactive) in test [6]; -1.13 (inactive) in test [14].

For the origin of these results see PubChem BioAssay.
